Hit rate of the full screen: of about 39,000 compounds, about 3,300 (8.5%) were called active. What follows is part of a selection rich in actives, with near analogues and random picks from the rest.
Each compound was assayed on HepG2 (assay: cytotoxicity call (relative viability < 0.9)). Conditions: 10 µM.

SMILES | cytotoxicity call
C[C@H](CO)N1C[C@H](C)[C@@H](CN(C)C(=O)Nc2ccccc2C(F)(F)F)OCc2cnnn2CCCC1=O | inactive
CC(=O)N1[C@H](CO)[C@@H](c2ccccc2)[C@H]1CNC(=O)CN1CCOCC1 | inactive
C[C@@H]1CCCCO[C@@H](CN(C)C(=O)c2ccncc2)[C@H](C)CN([C@H](C)CO)C(=O)c2cc(NC(=O)NC3CCCCC3)ccc2O1 | inactive
C=C(C)[C@H]1CC=C(C)CC1 | inactive
COc1ccc(S(=O)(=O)N(C)C[C@@H]2Oc3c(NS(=O)(=O)c4ccccc4)cccc3C(=O)N([C@H](C)CO)C[C@@H]2C)cc1 | inactive
CC(=O)NCCCC[C@@H]1NC(=O)[C@@H]2C[C@H](C(=O)NCCCCN(C)C)[C@H](c3cccc(OCCO)c3)N2C1=O | inactive
Nc1ncnc2c([C@@H]3N[C@H](CO)[C@@H](O)[C@H]3O)c[nH]c12 | inactive
O=C1NC(=O)/C(=C\c2ccccc2)N1 | inactive
CNC(=NC#N)NCCSCc1nc[nH]c1C | inactive
C[C@@H]1CN([C@@H](C)CO)C(=O)Cc2cc(NC(=O)Nc3ccccc3)ccc2O[C@@H]1CN(C)Cc1ccc(Cl)c(Cl)c1 | active
C[C@H](CO)N1C[C@H](C)[C@H](CN(C)Cc2ccc(Oc3ccccc3)cc2)Oc2ccc(NC(=O)Nc3ccc(F)cc3)cc2C1=O | active
C#CC1(O)CCC2C3CCc4cc(OC)ccc4C3CCC21C (configuration not stated) | active
O=c1nc(NCc2ccco2)cc[nH]1 | inactive
C[C@]12C(=O)N(CCCCCO)[C@@H]3C(=O)N(c4ccc(Cl)cc4)CC=C[C@]31O[C@@H]1/C=C\CCCOC(=O)[C@H]12 | inactive
Nc1nnc(SCC(=O)N2CCOCC2)[nH]1 | inactive
C[C@@H]1CN([C@H](C)CO)C(=O)c2cc(NC(=O)CCC(F)(F)F)ccc2O[C@H]1CN(C)Cc1ccc(C(F)(F)F)cc1 | inactive
CNc1nc(SCC(N)=O)nc(N2CCOCC2)n1 | active
C[C@H]1C[C@@H]2[C@@H](C[C@@H]1C)N[C@@H]1C(=O)NC(=O)N[C@H]1N2C[C@H](O)[C@H](O)[C@H](O)CO | inactive
C[C@@H]1CCCCO[C@H](CN(C)C(=O)Nc2ccccc2)[C@H](C)CN([C@@H](C)CO)C(=O)c2cc(NS(=O)(=O)c3cccs3)ccc2O1 | inactive
CC1(C)C[C@H](c2nc(-c3ccccc3)cs2)CCS1 | active
C[C@@H]1CCCCO[C@@H](CN(C)S(=O)(=O)c2ccccc2)[C@H](C)CN([C@H](C)CO)C(=O)c2cc(NC(=O)Nc3ccc(F)cc3)ccc2O1 | inactive

SMILES | cytotoxicity call
O=C1/C(=C/c2cccs2)CCC/C1=C\c1cccs1 | inactive
COc1ccc(S(=O)(=O)N[C@@H]2C=C[C@@H](CC(=O)N3CCN(c4ccccc4)CC3)O[C@H]2CO)cc1 | inactive
CC(C)NC(=O)Nc1ccc2c(c1)C(=O)N([C@@H](C)CO)C[C@H](C)[C@@H](CN(C)C(=O)Nc1ccc(F)cc1)OCCCC[C@@H](C)O2 | inactive
C[C@H](CO)N1C[C@H](C)[C@@H](CN(C)C(=O)Nc2cccc3ccccc23)OCCCC[C@H](C)Oc2ccc(NC(=O)c3ccccc3)cc2C1=O | inactive
COc1ccc(-c2cnc3c(c2)C(=O)N([C@H](C)CO)C[C@H](C)[C@H](CN(C)C(=O)Cc2cccnc2)O3)cc1 | inactive
COc1ccccc1S(=O)(=O)N(C)C[C@H]1OCc2cn(nn2)CCCC(=O)N([C@@H](C)CO)C[C@@H]1C | inactive
C[C@H](CO)N1C[C@H](C)[C@@H](CN(C)Cc2ccc(Cl)c(Cl)c2)Oc2ccc(NC(=O)Nc3ccc4c(c3)OCO4)cc2CC1=O | inactive
C[C@@H]1CCCCO[C@@H](CN(C)Cc2ccc(C(F)(F)F)cc2)[C@@H](C)CN([C@@H](C)CO)C(=O)c2cc(NC(=O)NC3CCCCC3)ccc2O1 | active
C[C@H](CO)N1C[C@H](C)[C@@H](CN(C)S(=O)(=O)c2ccc(Cl)cc2)OCCCC[C@H](C)Oc2ccc(NC(=O)Nc3ccccc3)cc2C1=O | inactive
CC[C@H]1Sc2ccccc2NC1=O | inactive
O=C(C=Cc1ccccc1)c1ccc(O)cc1O | inactive
C[C@@H]1CCCCO[C@@H](CN(C)C(=O)NC2CCCCC2)[C@H](C)CN([C@H](C)CO)C(=O)c2cc(NS(=O)(=O)c3ccc(F)cc3)ccc2O1 | inactive
C[C@@H]1CCCCO[C@@H](CN(C)C(=O)CCC(F)(F)F)[C@@H](C)CN([C@@H](C)CO)C(=O)c2cc(NS(=O)(=O)c3ccc(F)cc3)ccc2O1 | inactive
Fc1ccc(Nc2ncnc3sc(-c4ccccc4)cc23)cc1 | inactive
C[C@@H]1CN([C@H](C)CO)C(=O)c2cccc(NS(=O)(=O)c3cn(C)cn3)c2O[C@@H]1CN(C)C(=O)Nc1ccc2c(c1)OCO2 | inactive
CC1(C)C(=O)C=CC2(C)C1C=CC1(C)C2CCC2(C)C(c3ccoc3)OC(=O)C3OC312 (configuration not stated) | active
CCCCCCCCNC[C@@H](O)[C@H](O)[C@@H](O)[C@@H](O)CO | inactive
C[C@H]1CN([C@@H](C)CO)C(=O)c2cccc(NC(=O)c3ccncc3)c2O[C@H]1CN(C)Cc1ccc(C(=O)O)cc1 | inactive
COc1ccc(NC(=O)N(C)C[C@@H]2Oc3ccc(NC(=O)Nc4ccc(C(F)(F)F)cc4)cc3C(=O)N([C@@H](C)CO)C[C@@H]2C)cc1 | inactive
Cn1cnc(CCNC(=O)C[C@@H]2CC[C@@H]3[C@H](COC[C@H](O)CN3C(=O)Nc3ccc(Cl)cc3)O2)c1 | inactive
COc1ccc(CN(C)C[C@@H]2Oc3c(NC(=O)CCCCCC(=O)Nc4ccccc4N)cccc3C(=O)N([C@@H](C)CO)C[C@H]2C)cc1 | inactive

SMILES | cytotoxicity call
COc1ccc(-c2oc3cc(O[C@@H]4O[C@@H](C)[C@H](O)[C@@H](O)[C@H]4O)cc(O)c3c(=O)c2O[C@@H]2O[C@H](CO)[C@@H](O)[C@H](O)[C@H]2O)cc1 | inactive
C[C@@H]1CN([C@@H](C)CO)C(=O)c2cc(NC(=O)CCC(F)(F)F)ccc2O[C@@H](C)CCCCO[C@@H]1CN(C)S(=O)(=O)c1ccc(Cl)cc1 | inactive
C[C@@H]1CCCCO[C@H](CN(C)Cc2ccc3c(c2)OCO3)[C@@H](C)CN([C@H](C)CO)C(=O)c2cc(NC(=O)Nc3ccc4c(c3)OCO4)ccc2O1 | inactive
CN1C(=S)N[C@@H]2CS(=O)(=O)C[C@@H]21 | inactive
C[C@H]1CCCCO[C@@H](CN(C)C(=O)Nc2ccc(C(F)(F)F)cc2)[C@@H](C)CN([C@@H](C)CO)C(=O)c2cc(NC(=O)Nc3ccc(C(F)(F)F)cc3)ccc2O1 | inactive
COc1ccccc1C#Cc1cnc2c(c1)C(=O)N([C@H](C)CO)C[C@H](C)[C@H](CN(C)S(=O)(=O)c1cn(C)cn1)O2 | inactive
Nc1ncnc2c1ncn2[C@@H]1O[C@H](C[C@@H](N)CC[C@H](N)C(=O)O)[C@@H](O)[C@H]1O | inactive
Cc1ccc(OC(=O)N(C)C[C@@H]2OCc3ccccc3-c3ccccc3C(=O)N([C@H](C)CO)C[C@H]2C)cc1 | inactive
C[C@@H]1CN([C@H](C)CO)C(=O)c2cccc(NC(=O)NC3CCCCC3)c2O[C@H]1CN(C)C(=O)Nc1ccc(C(F)(F)F)cc1 | active
CC(C)NC(=O)N(C)C[C@H]1Oc2ccc(NS(=O)(=O)c3ccccc3)cc2CC(=O)N([C@@H](C)CO)C[C@H]1C | inactive
C[C@@H]1CN([C@H](C)CO)S(=O)(=O)c2ccc(C#Cc3ccncc3)cc2O[C@@H]1CN(C)S(=O)(=O)c1ccccc1 | active
COc1cc(C=Cc2ccc(O)cc2)cc(OC)c1 | active
COc1ccc(Br)cc1S(=O)(=O)NC(=O)/C=C/c1ccccc1Cc1ccc2ccccc2c1 | inactive
COc1ccc(S(=O)(=O)Nc2ccc3c(c2)C(=O)N([C@@H](C)CO)C[C@@H](C)[C@@H](CN(C)C(=O)Nc2ccc(C(F)(F)F)cc2)OCCCC[C@H](C)O3)cc1 | inactive
C[C@@H]1CN([C@@H](C)CO)C(=O)c2cccc(NC(=O)Nc3ccc(C(F)(F)F)cc3)c2O[C@H]1CN(C)Cc1ccc(-c2ccccc2)cc1 | inactive
C[C@@H]1CN([C@@H](C)CO)C(=O)c2cccc(NC(=O)CCCCCC(=O)Nc3ccccc3N)c2O[C@H]1CN(C)C(=O)Nc1cccc2ccccc12 | inactive
NC(=O)NCC#Cc1ccc2c(c1)[C@]1(C(=O)N2)[C@H](c2ccc(OCCO)cc2)N2[C@H](c3ccccc3)[C@H](c3ccccc3)OC(=O)[C@H]2[C@@H]1C(=O)N1CCCCCCC1 | inactive
C[C@H]1CN([C@@H](C)CO)C(=O)c2cccc(NC(=O)c3ccncc3)c2O[C@H]1CN(C)S(=O)(=O)c1ccccc1 | inactive
O=C(C[C@H]1CC[C@H]2[C@@H](COC[C@@H](O)CN2S(=O)(=O)c2cccc(F)c2)O1)NCCCN1CCOCC1 | inactive
COc1ccccc1S(=O)(=O)N(C)C[C@H]1Oc2cc(C#CCC(C)C)ccc2S(=O)(=O)N([C@@H](C)CO)C[C@H]1C | active

From the antibiotic and cytotoxicity screens of Wong et al. (2023)
